Values without a mark were called inactive. No rule for the calls is given here.
Potency is read from the fitted curve at half-maximal effect.

The subject of the assay is HIV-1 nucleocapsid protein NCp7 (binding to TG oligonucleotide). Description: HIV Nucleocapsid (AID 346).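 Also: potency is for inhibitors that block NC binding and lower polarization.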 Particulars: HIV-1 NC / fluorescein-TGTGTGTG probe, fluorescence polarization. Here is the method: NCGC Assay Overview: HIV-1 nucleocapsid protein (HIV-1 NC) is a small (6.5 kDa) basic zinc-finger protein which participates in packaging of viral genomic RNA. The spacing and metal-chelating residues (3 Cys, 1 His) of the Cys-X2-Cys-X4-His-X4-Cys Zn fingers are conserved among all known retroviruses (J. Med. Chem. 1998, 41, 1371-1381). HIV-1 NC was assayed for its binding to the consensus sequence single-stranded 5'-TGTGTGTG. […] High salt was included to increase the stringency of binding and inhibitor screen. Reducing agents and zinc were present to stabilize the nucleocapsid zinc-finger protein.
NCGC Assay Protocol Summary: Buffer. Hepes pH 7.5, 250mM NaCl, 1uM ZnCl2. 0.004% polyethylene glycol 20000. TCEP (100 uM) and 2-Mercaptoethanol (5 mM), added fresh the day of the experiment. Reagents/Controls. 10 nM TG4xF only in columns 3 and 4 as negative control. 10 nM TG4xF/100 nM HIV-1 NC in columns 1, 2, 5-48. Titration of control compound NSC-13778 (from 20 mM, then 1:2) pin-transferred to column 2. Assay Steps. Two uL of reagents were dispensed to 1536-well Kalypsys black plates. The plates were centrifuged for 1 min at 1000 rpm. Compounds and controls (20 nL) were transferred via Kalypsys PinTool. The plates were incubated for 1 hr at room temperature, and then read on ViewLux (Perkin-Elmer). High-throughput CCD imager using fluorescein polarization filter set and 45 seconds exposure time.
As to `COCCn1c(=O)c(-c2cn(C)c3ccccc23)nc2cnc(Oc3ccccc3)nc21`, the Potency was more than 20 µM.

For the compound `COCCn1c(=O)c(-c2cn(C)c3ccccc23)nc2cnc(Oc3ccc(OC)cc3)nc21`, the Potency was more than 20 µM.

Regarding `Cc1cnc(CNc2ccnc(-c3cccnc3)n2)cn1`, the Potency was more than 20 µM.

As for `COc1ccccc1CCn1c(=O)c(-c2cn(C)c3ccccc23)nc2cncnc21`, the Potency was more than 4 µM.

As to `CC(=O)N1CCC[C@@]2(CCN(C(c3ccccc3)c3ccccc3)C2)C1`, the Potency is more than 20 µM.

For the compound `CN1CCN(c2cc(-c3ccc(N(C)C)cc3)ncn2)CC1`, the Potency was more than 20 µM.

In the case of `c1ccc(Nc2ncncc2-c2ccc3c(c2)OCO3)cc1`, the Potency was more than 20 µM.

Turning to `CC(=O)N1CCC[C@@]2(CCN(c3ccccc3)C2)C1`, the Potency is more than 20 µM.

For `COc1ccccc1CN1CCC2(CC1)CCN(C(C)=O)CC2`, the Potency is more than 20 µM.

As to `O=C(c1cccc(F)c1)N1CCC2(CCCN(c3ccc(-c4ccccc4)cc3)C2)CC1`, the Potency was more than 20 µM.

As for `COCCn1c(=O)c(-c2cccs2)nc2cnc(Nc3ccccc3)nc21`, the Potency was more than 20 µM.

On to `COc1ccc(-n2c(=O)c(-c3cn(C)c4ccccc34)nc3cnc(OC)nc32)cc1`, for which the Potency was more than 20 µM.

As to `O=C(c1cnccn1)N1CCC2(CC1)CN(Cc1cc(C(F)(F)F)cc(C(F)(F)F)c1)C2`, the Potency was more than 20 µM.

Turning to `Cc1cnc(CNc2cc(-c3ccc(C(=O)N(C)C)cc3)ncn2)cn1`, the Potency is more than 20 µM.

For `O=C(Nc1cccc(F)c1)N1CCCC2(CCN(C(=O)c3ccncc3)CC2)C1`, the Potency was more than 20 µM.

Take `Cn1c(=O)c(-c2ccc(Cl)cc2)nc2cnc(Nc3ccccc3)nc21`: the Potency was more than 20 µM.

As for `CC(C)CN1CCC2(CC1)CCN(C(=O)c1ccncc1)CC2`, the Potency is more than 20 µM.

In the case of `Cc1cnc(CNc2nc(-c3cccc(NS(C)(=O)=O)c3)nc3ccccc23)cn1`, the Potency is more than 20 µM.

As to `Cc1cccc(CNc2ncncc2-c2ccc(C(=O)N(C)C)cc2)c1`, the Potency is more than 20 µM.

Take `CN(Cc1ccco1)c1nc(-c2ccoc2)nc2ccccc12`: the Potency is more than 20 µM.

As for `COc1ccccc1CNc1cc(-c2cccnc2)ncn1`, the Potency is more than 20 µM.

For `CN(C)c1ncc2nc(-c3ccccc3)c(=O)n(-c3ccccc3)c2n1`, the Potency was more than 20 µM.

Regarding `O=C(Nc1cccc(F)c1)N1CC[C@@]2(CCCN(S(=O)(=O)c3ccccc3)C2)C1`, the Potency was more than 20 µM.

For the compound `COCCn1c(=O)c(CCc2ccccc2)nc2cnc(N3CCNCC3)nc21`, the Potency was more than 20 µM.

Regarding `COCCNc1ncnc2ccc(-c3ccc(N(C)C)cc3)cc12`, the Potency is more than 20 µM.

On to `CC(=O)N1CCC2(CCN(Cc3ccncc3)CC2)CC1`, for which the Potency was more than 20 µM.

Turning to `c1ccc2c(NC3CC3)nc(-c3ccoc3)nc2c1`, the Potency is more than 20 µM.

With `COc1ccccc1CN1CC[C@@]2(CCCN(S(=O)(=O)c3ccccc3)C2)C1`, the Potency is more than 20 µM.

Turning to `CCNc1ncc2ncc(=O)n(Cc3cccc(OC)c3)c2n1`, the Potency was more than 20 µM.

In the case of `COc1ccccc1-c1nc(NC2CC2)c2ccccc2n1`, the Potency is more than 20 µM.

Consider `COc1ccccc1-c1nccc(NCc2cccs2)n1`, for which the Potency is more than 20 µM.

On to `Cc1cccc(CNc2ncncc2-c2ccccc2C)c1`, for which the Potency was more than 20 µM.

Regarding `COCC(=O)N1CCC2(CCN(Cc3ccccc3OC)CC2)CC1`, the Potency was more than 20 µM.

In the case of `CC(C)NC(=O)N1CC2(CCN(C(=O)c3ccco3)CC2)C1`, the Potency is more than 20 µM.

Regarding `COCCn1c(=O)c(-c2ccccc2)nc2cnc(N3CCNCC3)nc21`, the Potency was more than 20 µM.

As for `Cc1nc2cnc(Oc3cccc(Cl)c3)nc2n(C2CC2)c1=O`, the Potency was more than 20 µM.

With `CN(C)c1ccc(-c2cncnc2NCCc2cnc[nH]2)cc1`, the Potency is more than 20 µM.

For the compound `COc1ccccc1-c1nccc(N2CCN(C)CC2)n1`, the Potency was more than 20 µM.

On to `CN(C)c1ncnc2ccc(-c3ccccc3C#N)cc12`, for which the Potency was more than 20 µM.

In the case of `O=c1c(-c2cc(F)cc(F)c2)nc2cncnc2n1Cc1ccc(F)cc1`, the Potency is more than 20 µM.

For the origin of these results see PubChem BioAssay (NCATS).
